# High-throughput results as filed in PubChem BioAssay.
# A selection: hits, their analogues and other compounds. The true share with any hit is near 9.4%.
# SMN2 splice enh: qHTS Assay for Enhancers of SMN2 Splice Variant Expression; HEK293 SMN2-luciferase splicing reporter, luminescence, 30-36 h; AID 1458, 2008; 210,000 compounds, 2.8% hits; Potency, µM (top dose mostly 46.1 µM), inactives show at the highest dose activity change, positive = activation, hits mostly activators; further: % of control where 0% means no effect; nearly all actives have a fitted effect of over 55% in size
#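 HEK293 cells carry an SMN2 minigene-luciferase reporter in which exon 7 inclusion puts luciferase in frame. Cells were seeded at 2000 cells/well, attached for 10-12 hours, then exposed to compounds for 30-36 hours at 37C before ONE-Glo luminescence.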
# ELG1 DNA repair: qHTS screen for small molecules that inhibit ELG1-dependent DNA repair in human embryonic kidney (HEK293T) cells expressing luciferase-tagged ELG1; HEK293T ELG1-luciferase reporter, luminescence, 16 h; DNA damage induced by 5-fluorouridine; Potency, µM (doses to about 46.1 µM), for inactives: top-dose activity change, negative = inhibition, most hits filed as inhibitors; 330,000 compounds, 2.3% hits; further: on the % scale 0 is the no-effect control and ±100 the full control effect; nearly all actives have a fitted effect of over 55% in size
#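 In this reporter screen, reduction of luminescence relative to DMSO vehicle indicated activity. Compounds and 5-fluorouridine were added together to 2,000 cells per well, incubated for 16 hr at 37 °C, then developed with ONE-Glo.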
# FLuc modulator: qHTS profiling assay for firefly luciferase inhibitor/activator using purifed enzyme and Km concentrations of substrates (counterscreen for miR-21 project) | purified FLuc, Km substrates, luminescence inhibition | AID 588342, 2011 | Potency, µM (top dose mostly 57.5 µM), inactives show at the highest dose activity change, negative = inhibition, actives largely listed as inhibitors | 360,000 compounds, 6.9% hits | Luciferin 4-monooxygenase (Photinus pyralis), P08659;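 further: plate controls were vehicle for no effect and reference inhibitor for full effect; nearly all actives have a fitted effect of over 55% in size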
# Target sequence (P08659 whole entry, looked up): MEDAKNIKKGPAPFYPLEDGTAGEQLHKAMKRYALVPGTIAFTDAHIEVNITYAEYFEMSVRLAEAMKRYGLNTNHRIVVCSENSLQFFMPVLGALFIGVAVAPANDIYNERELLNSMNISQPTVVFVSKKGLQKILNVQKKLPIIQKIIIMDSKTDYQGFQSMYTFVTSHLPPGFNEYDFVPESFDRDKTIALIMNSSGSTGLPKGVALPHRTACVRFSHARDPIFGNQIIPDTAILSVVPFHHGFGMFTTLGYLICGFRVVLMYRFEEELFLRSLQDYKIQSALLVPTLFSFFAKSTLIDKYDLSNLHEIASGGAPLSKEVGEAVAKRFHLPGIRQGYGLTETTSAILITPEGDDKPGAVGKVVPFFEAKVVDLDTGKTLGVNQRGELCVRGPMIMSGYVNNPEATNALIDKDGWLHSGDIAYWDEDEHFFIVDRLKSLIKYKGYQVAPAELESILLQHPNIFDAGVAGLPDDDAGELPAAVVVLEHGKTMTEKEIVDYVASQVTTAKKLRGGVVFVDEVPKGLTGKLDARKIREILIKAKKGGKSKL
#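 Biochemical qHTS of compounds, final roughly 60 µM downward over six points, against 10 nM purified firefly luciferase using Km concentrations of substrates (10 uM D-luciferin, 10 uM ATP) in Tris acetate pH 7.5 buffer; luminescence output.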
# ELG1 genotox: qHTS screen for small molecules that induce genotoxicity in human embryonic kidney (HEK293T) cells expressing luciferase-tagged ELG1; HEK293T ELG1-luciferase reporter, luminescence, 16 h; Potency, µM (series often up to 46 µM), for the others: at the highest dose activity change, positive = activation, usual class: activators; 330,000 compounds, 1.3% hits; AID 504466, 2011; further: % of control where 0% means no effect; nearly all actives have a fitted effect of over 60% in size
#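 After overnight (16 hr) compound treatment at 37 °C, ELG1-luciferase HEK293T cells were lysed with ONE-Glo; luminescence quantified 30 min later at room temperature.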
# Rab9 prom act: qHTS Assay for Rab9 Promoter Activators. Huh7 Rab9 promoter-luciferase reporter, luminescence, 24 h. 320,000 compounds, 2.8% hits. Potency, µM (top dose mostly 9.22 µM), for the others: at the highest dose activation, negative = inhibition, hits mostly activators. AID 485297, 2010; further: % of control where 0% means no effect; nearly all actives have a fitted effect of over 60% in size
#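 Cell-based reporter: Huh7 stable for Rab9 promoter-driven luciferase, plated in reduced-serum medium with 10% FBS at 1500 cells/well, compound-treated 24 h at 37 °C, luminescence read after 10 min reagent.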
# NPC1 prom act: qHTS Assay for NPC1 Promoter Activators | Huh7 NPC1 promoter luciferase reporter, 24 h | Potency, µM (top dose mostly 9.22 µM), for the others: at the highest dose activation, usual class: activators | 320,000 compounds, 2.4% hits | AID 485313, 2010; further: % of control where 0% means no effect; nearly all actives have a fitted effect of over 60% in size
#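 Huh7 cells stably carrying NPC1 promoter–luciferase, plated in Opti-MEM with 10% FBS for 2 h, were exposed to compound in DMSO for 24 h at 37 °C; luciferase reagent was added for 10 min and luminescence read.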
# Numbers without * were called inactive; u = inconclusive; x = no result given; [ ] = dose if it differs, or a comment. The call rests on the fitted dose curve; in most records, active means well fitted curve in the direction sought with a large enough effect; inconclusive means small, poorly fitted or top-dose-only effect, or another doubt; inactive means no such curve, though single readings can be large; an effect the other way counts as inactive or inconclusive. Potency means the concentration at half of the fitted maximal effect.
SMILES,SMN2 splice enh,ELG1 DNA repair,FLuc modulator,ELG1 genotox,Rab9 prom act,NPC1 prom act
COC(=O)c1cccc(C(=O)Nc2ccc(C)cc2)n1,-4%,u,12µM*,10%,u,3.5µM*
CC(=O)c1ccc(OCc2cc(C(=O)N3CC4C[C@@H]5CC3C[C@H](C4)C5)no2)cc1,x,u,9.5µM*,u,3.2µM*,2.5µM*
COc1cccc(-c2nnc(-c3ccc(C(F)(F)F)cc3)o2)c1,22µM*,u,u,u,u,u
COc1ccc(NC(=O)c2cc(-c3cccs3)on2)cc1,x,u,u,16µM*,-3%,1%
c1cncc(Nc2nc(-c3cccnc3)cs2)c1,-9%,-22%,u,2%,22%,26%
O=C(Cn1ncc2c3ccccc3n(Cc3cccc(Cl)c3)c2c1=O)NCc1cccs1,-3%,x,4%,x,x,x
COn1c(-c2ccccc2)nc2ccc(Cl)cc21,28%,u,12µM*,14%,u,u
O=C(O)c1ccc(NS(=O)(=O)c2cccc3cccnc23)cc1,-7%,2%,-1%,1%,-5%,0%
CCC(=O)N1CCc2cc(S(=O)(=O)N3CCN(c4ccccc4F)CC3)ccc21,-4%,x,-3%,x,x,x
COC(=O)N/N=C/c1cc(N=Nc2ccccc2)ccc1O,x,12%,u,9%,10%,14%
C#CCOc1ccc(C2C(C(=O)OC)=C(C)NC3=C2C(=O)c2ccccc23)cc1OCC (centres undefined),x,x,-10%,x,x,x
COc1ccc2oc(=O)c(C(=O)Nc3ccccc3C)cc2c1,x,u,1.7µM*,u,3.2µM*,3.2µM*
N#Cc1cccc(NC(=O)COc2ccc(-n3ccnc3)cc2)c1,-14%,13µM*,-4%,-22%,-1%,0%
CN(C)c1ncc2nc(CCc3ccccc3)c(=O)n(Cc3ccc(F)cc3)c2n1,2%,x,x,x,x,x
O=C(Oc1ccc(/C=N/NC(=O)c2ccco2)cc1)c1ccccc1,x,u,-14%,u,u,22%
Cn1c(CCNC(=O)c2ccco2)nc2cc(NC(=O)c3ccccc3)ccc21,x,u,17µM*,15%,u,u
O=C(CNc1ccc(Br)cc1)c1ccc(O)cc1,x,u,u,14%,0%,-7%
O=C(O)c1cc(C(=O)O)nc(C(=O)O)c1,-3%[9.22 µM],x,x,x,x,x
CCOC(=O)c1c(-c2ccccc2)csc1NC(=O)c1cc(-c2cccc(OC)c2)on1,4%,x,-5%,x,x,x
CC/C(=C(\c1ccccc1)c1ccc(OCCN(C)C)cc1)c1ccc(O)cc1,-5%,x,x,x,x,x
Cc1ccc(-n2c(O)c(/C=N/Nc3ccc(S(=O)(=O)N4CCOCC4)cc3[N+](=O)[O-])c3ccccc3c2=O)c(C)c1,-99%,u,24µM*,-14%,-15%,-7%
O=C(Nc1ccc2oc(=O)ccc2c1)c1ccc2ccccc2c1,x,u,9.5µM*,9%,u,u
CC(CNc1nc2ccccc2c2nc(-c3ccccc3)nn12)c1ccccc1 (centres undefined),-5%,x,-5%,x,x,x
COc1ccc(/C=C/c2nc3ccccc3c(=O)o2)cc1,x,u,0.6µM*,0.82µM*,0.089µM*,u
O=C1NC(=O)/C(=C\c2ccccc2OCc2ccccc2)S1,-14%,u,27µM*,-1%,1%,-4%
SMILES,SMN2 splice enh,ELG1 DNA repair,FLuc modulator,ELG1 genotox,Rab9 prom act,NPC1 prom act
O=C(C1=C(Nc2ccccc2)c2ccccc2S(=O)(=O)N1)c1ccccc1,-16%,16µM*,-9%,-2%,2%,0%
O=S1(=O)N[C@H]2CC[C@@H]3NS(=O)(=O)N[C@H]4CC[C@H](N1)N4S(=O)(=O)N23,-3%[9.22 µM],x,x,x,x,x
CC(C)(C)c1cc2nc3c(c(=O)n2[nH]1)CN(Cc1ccccc1)C3=O,x,12%,-1%,0%,-2%,-2%
O=C(O)/C=C\C(=O)Nc1ccccc1C#Cc1ccc(Br)cc1,-5%,u,27µM*,13%,16%,-1%
COc1ccc(CN2CCN(C(=O)c3ccco3)CC2)cc1,-17%,-10%,-1%,-6%,-7%,-3%
[C-]#[N+]c1cc(-c2ccncc2)c(C)[nH]c1=O,7%,x,x,x,x,x
CCn1cc(Br)c(C(=O)NC(=S)Nc2ccc(C(=O)OC)cc2)n1,20%,16%,-3%,12%,17%,4%
CCOC(=O)[C@@H]1[C@H]2COc3ccccc3[C@H]2N2C(=O)N(c3ccc(C(F)(F)F)cc3)C(=O)[C@]12C,x,6%,-1%,-6%,-3%,0%
CCOC(=O)N/N=C\c1ccc(OC(=O)c2ccc3c(c2)OCO3)cc1,-4%,u,15µM*,10%,21%,12%
CC/C=C\C/C=C\C/C=C\C/C=C\C=C\C(O)CCCC(=O)O (centres undefined),1%,x,x,x,x,x
Cc1cc(C)c(NC(=O)Cn2nnc3sc4c(c3c2=O)CCC(C(C)(C)C)C4)c(C)c1 (centres undefined),-4%,x,3%,x,x,x
C=CCn1c(=O)c2c3c(sc2n2c(Nc4ccccc4)nnc12)CCCC3,2%,21µM*,-18%,-5%,1%,-4%
COc1cc2cc(CNc3ccccc3)c(=O)n(CC(=O)Nc3ccccc3)c2cc1OC,x,x,-6%,x,x,x
COc1cc(/C=C2\C(=O)NN(c3ccccc3)C2=O)ccc1OCC(N)=O,6%,3%,11µM*,0%,1%,-10%
CCCNC(=O)c1cc(-c2ccco2)on1,18µM*,u,17µM*,16µM*,3.5µM*,u
COc1cccc(/C=C2\SC(=O)N(CC(=O)NC3C=CS(=O)(=O)C3)C2=O)c1 (centres undefined),x,u,27µM*,-7%,6%,-4%
Cc1c(Cl)ccc2sc(NC(=O)c3ccco3)nc12,x,u,5.4µM*,u,4µM*,2.8µM*
Cc1ccc(-c2n[nH]c3c2C(c2ccccc2)N(c2ccc(C(=O)O)cc2)C3=O)cc1 (centres undefined),x,1%,u,0%,-2%,-1%
COCCNC(=O)Cn1cc(/C=N/NC(=O)c2ccc(Oc3ccc(O)cc3)cc2)c2ccccc21,-7%,u,11µM*,-7%,-2%,0%
COC(=O)c1ccc(NC(=O)c2cccc(NC(=O)c3ccco3)c2)cc1,x,-1%,-14%,1%,8%,-9%
COc1cc(-c2cc(=O)c3c(O)c(OC)c(OC)c(OC)c3o2)cc(OC)c1OC,1%,u,0%,-1%,-6%,-12%
CCCN1C(=O)c2cc(C(=O)Nc3cccc(C(C)=O)c3)ccc2C1Nc1cccc(C(C)=O)c1 (centres undefined),x,16µM*,-8%,-9%,-6%,-2%
